Source: PubChem BioAssay (NCATS)
Inconclusive results are not listed. Entries that show only a call come without a potency. Activity calls are given as the source filed them. Calls follow the shape of the dose curve; as a rule, active = well fitted inhibition curve with a large enough effect; inconclusive = small, poorly fitted or top-dose-only effect; inactive = flat fitted curve, though single readings scatter. Peptide text beside a SMILES is read from it.

System: CP203
Experiment: qHTS profiling for inhibitors of Plasmodium falciparum proliferation (AID 504749); also: nearly all actives have a fitted effect of over 60% in size
Conditions: P. falciparum in erythrocytes, SYBR Green DNA, 72 h; series mostly up to 28.7 µM
Description: NIH National Institute of Allergy and Infectious Diseases [NIAID] NIH Chemical Genomics Center [NCGC] MLPCN Grant: None Assay Provider: Xinzhuan Su, NIAID NCGC Assay Overview: Plasmodium falciparum is a virulent malarial parasite that kills 1-2 million people worldwide each year. Transmitted by mosquitoes, the sporozoite form of the parasite enters the blood stream to infect hepatocytes, where they become merozoites that infect red blood cells (erythrocytes). Within erythrocytes, merozoites begin a […] cycle of growth and division, after which the parasite is released to infect new red blood cells. Gametocytes, which form within erythrocytes as well, circulate in the bloodstream and are ingested by the mosquito, thereby completing the life cycle. To profile malarial isolates for differential chemical responses and to identify inhibitors of malarial growth, an assay that measures P. falciparum growth and replication within erythrocytes was employed. This assay uses a DNA binding fluorescent dye (SYBR Green) to detect parasite DNA following cell lysis. Because mature erythrocytes lack DNA, only Plasmodium-derived DNA is detected.
NCGC Assay Protocol Summary: The SYBR Green viability assay was adapted from a method described previously (Plouffe et al., 2008). For screening 3 ul culture medium was dispensed into 1536 well black clear bottom plates (Aurora Biotechnologies) using a Multidrop Combi (Thermo Fisher Scientific Inc.), 23 nL compounds in DMSO were added by a pin tool (Kalypsys), and 5 ul of erythrocytes infected with P. falciparum (0.3% parasitemia, 2.5% hematocrit final concentration) were added. The plates were incubated at 37 C in a humidified incubator in 5% CO2 for 72 h, and 2 ul lysis buffer (20 mM Tris HCl, 10 mM EDTA, 0.16% saponin, 1.6% triton X, 10X SYBR Green I supplied as 10,000X […] by Invitrogen) was added to each well. The plates were mixed for 25 sec with gentle shaking and incubated overnight at room temperature in the dark. The following morning, fluorescence intensity at 485(14) nm excitation and 535(25) nm emission wavelengths was measured on an EnVision (Perkin Elmer) plate reader. Plate reads were normalized relative to the control inhibitor (0.29 uM artemisinin) and vehicle (DMSO) wells present on each plate and then corrected by an algorithm using vehicle-only control plates at the beginning and end of the compound plate stack.
Potency is read from the fitted curve at half-maximal effect.

SMILES | Potency
NC(=O)c1ncn(C2OC(CO)C(O)C2O)n1 (stereo not given) | inactive
O=C(O)CN(CCN(CC(=O)O)CC(=O)O)CC(=O)O | inactive
CC(C(=O)O)c1ccc(N2Cc3ccccc3C2=O)cc1 (stereo not given) | inactive
C=CCSSSCC=C | inactive
C[C@H]1C[C@H]2[C@@H]3CCC4=CC(=O)C=C[C@]4(C)[C@@]3(F)[C@@H](O)C[C@]2(C)[C@@]1(O)C(=O)CO | inactive
CC(C)N=c1cc2n(-c3ccc(Cl)cc3)c3ccccc3nc-2cc1Nc1ccc(Cl)cc1 | inactive
CCCCCCCC/C=C\CCCCCCCC(=O)O | inactive
Oc1cc(O)c2c(c1)OC(c1ccc(O)c(O)c1)C(O)C2 (stereo not given) | inactive
O=C1C(=O)c2ncccc2-c2cccnc21 | 1.69 µM (active)
CCCCCCCCCCCCCC[n+]1ccc(C)cc1 | 3.79 µM (active)
CCCCCCCCCCCCCCCC(=O)OCC(COC(=O)CCCCCCCCCCCCCCC)OC(=O)CCCCCCCCCCCCCCC | inactive
COC(=O)[C@H]1[C@H]2C[C@@H]3c4[nH]c5ccccc5c4CCN3C[C@H]2C[C@@H](OC(=O)c2cc(OC)c(OC)c(OC)c2)[C@@H]1OC | 0.536 µM (active)
O=C(COc1ccc(Cl)cc1)OCCNC12CC3CC(CC(C3)C1)C2 | inactive
CCOC(C)=O | inactive
O=C(O)c1cc(=O)c2c3nc4ccccc4oc-3cc(=O)c2[nH]1 | inactive
Cc1cc(C(=O)NNCc2ccccc2)no1 | inactive
Nc1c(N=Nc2ccc(-c3ccc(N=Nc4cc(S(=O)(=O)O)c5ccccc5c4N)cc3)cc2)cc(S(=O)(=O)O)c2ccccc12 | inactive
O=CCCCC=O | inactive
CC[N+](C)(C)Cc1ccccc1Br | inactive
C[C@@H]1CCC2[C@@H](C)[C@@H](O)O[C@@H]3O[C@@]4(C)CC[C@@H]1[C@@]23OO4 (stereo not given in full) | 0.0034 µM (active)

SMILES | Potency
CC1=C(/C=C/C(C)=C/C=C/C(C)=C/C=C/C=C(C)/C=C/C=C(C)/C=C/C2=C(C)C(=O)CCC2(C)C)C(C)(C)CCC1=O | inactive
CCCC(=O)O[C@]1(C(=O)CCl)[C@H](C)C[C@@H]2[C@H]3CCC4=CC(=O)C=C[C@]4(C)[C@@]3(F)C(=O)C[C@@]21C | 4.78 µM (active)
CCNC(=O)[C@@H]1CCCN1C(=O)[C@H](CCCN=C(N)N)NC(=O)[C@H](CC(C)C)NC(=O)[C@@H](Cc1c[nH]c2ccccc12)NC(=O)[C@H](Cc1ccc(O)cc1)NC(=O)[C@H](CO)NC(=O)[C@H](Cc1c[nH]c2ccccc12)NC(=O)[C@H](Cc1cnc[nH]1)NC(=O)[C@@H]1CCC(=O)N1 | 6.75 µM (active)
CC(NNC(=O)c1ccccc1)c1ccccc1 (stereo not given) | inactive
CC(Cc1ccc(O)c(O)c1)C(C)Cc1ccc(O)c(O)c1 (stereo not given) | inactive
COC(C(=O)C(O)C(C)O)C1Cc2cc3cc(OC4CC(OC5CC(O)C(O)C(C)O5)C(O)C(C)O4)c(C)c(O)c3c(O)c2C(=O)C1OC1CC(OC2CC(OC3CC(C)(O)C(O)C(C)O3)C(O)C(C)O2)C(O)C(C)O1 (stereo not given) | 3.01 µM (active)
COC(F)(F)C(Cl)Cl | inactive
CCCCC(C)(O)C/C=C/[C@H]1[C@H](O)CC(=O)[C@@H]1CCCCCCC(=O)OC (stereo not given in full) | inactive
CCC(=O)NCCC1CCc2ccc3c(c21)CCO3 (stereo not given) | inactive
Nc1ncnc2c1ncn2[C@@H]1O[C@H](COP(=O)(O)OP(=O)(O)OP(=O)(O)O)[C@@H](O)[C@H]1O | inactive
O=S(=O)(O)c1ccc2c(N=Nc3ccc(S(=O)(=O)O)c4ccccc34)c(O)c(S(=O)(=O)O)cc2c1 | inactive
CCCC(=O)Nc1ncnc2c1ncn2C1OC2COP(=O)(O)OC2C1OC(=O)CCC (stereo not given) | inactive
CCOc1ccc2c(c1)C(C)=CC(C)(C)N2 | inactive
O=S(=O)(O)c1cc(O)c2c(N=Nc3ccc(Nc4ccccc4)c4c(S(=O)(=O)O)cccc34)cc(S(=O)(=O)O)cc2c1 | inactive
IC(I)I | inactive
CCN(CC)CCOc1ccc(-c2nc3cc(Cl)ccc3s2)cc1 | inactive
CN1C(=O)CN2CCc3ccccc3C2c2cc(Cl)ccc21 (stereo not given) | inactive
CC(=O)N[C@@H](CC(=O)O)C(=O)N[C@@H](CCC(=O)O)C(=O)O (Ac-Asp-Glu-OH) | inactive
COCC(=O)Nc1cc(Sc2ccccc2)ccc1N=C(NC(=O)OC)NC(=O)OC | inactive
Cc1c(C)c2c(c(C)c1O)CC[C@@](C)(CCC[C@H](C)CCC[C@H](C)CCCC(C)C)O2 | inactive
